Screening results: PubChem, The Scripps Research Institute Molecular Screening Center
TEAD-YAP block – TEAD-YAP interaction inhibition; HEK-TIYL cells, TEAD-Gal4/YAP UAS-luciferase luminescence; inhibition, % at 9.12 µM; actives 1.4% (n = 640,000); in the data active = inhibition above about 32%;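 also: 0% = median of test compound wells and 100% = reference inhibitor wells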
MITF primary – human MITF inhibition, primary screen; O75030; AlphaScreen MITF homodimerization, bead proximity signal; inhibition, % at 2.6 µM; actives 0.91% (n = 650,000); AID 1259374; in the data active = inhibition above about 50%;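 also: 0% = vehicle wells with protein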
FBW7 activator – activators of human E3 ligase FBW7; normalized activity (activation), % at 26.1 µM; AlphaScreen FBW7–phospho-cyclin E peptide binding, activator screen; actives 0.13% (n = 650,000); in the data active = normalized activity above about 1.9%;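 also: purified mutant Fbw7 with reduced substrate affinity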
GPR151 activ – activates the human receptor GPR151; activation, % at 11.2 µM; Q8TDV0; actives 1% (n = 650,000); PathHunter beta-arrestin GPR151 cells, luminescence; in the data active = activation above about 4.9%;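 also: 0% = median of compound wells and 100% = cells with positive control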
Target sequence (Q8TDV0 whole entry, looked up): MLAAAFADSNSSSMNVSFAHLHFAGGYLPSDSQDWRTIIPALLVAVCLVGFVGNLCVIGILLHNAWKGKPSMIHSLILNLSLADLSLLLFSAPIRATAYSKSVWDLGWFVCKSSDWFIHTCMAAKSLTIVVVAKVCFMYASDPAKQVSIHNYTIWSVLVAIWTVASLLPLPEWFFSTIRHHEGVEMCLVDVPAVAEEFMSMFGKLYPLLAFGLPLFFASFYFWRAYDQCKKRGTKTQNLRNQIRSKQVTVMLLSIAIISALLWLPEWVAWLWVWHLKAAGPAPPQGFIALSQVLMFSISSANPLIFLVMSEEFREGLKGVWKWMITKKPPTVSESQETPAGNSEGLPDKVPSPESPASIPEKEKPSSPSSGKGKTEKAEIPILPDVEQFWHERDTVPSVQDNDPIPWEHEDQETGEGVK
GPR151 confirm – confirmation of human GPR151 activators. shares compounds with GPR151 activ. 6,700 tested, under 10 active. activation, % at 11.2 µM. GPR151 PathHunter beta-arrestin cells, luminescence, 90 min; % of EA-reagent control over plate median;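 active = mean percent activation across replicates above the confirmation screen cutoff of 4.91%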
GPR119 ag – activates human GPR119 in a GPR151 counter-screen | shares compounds with GPR151 activ | activation, % at 11.2 µM | GPR119 PathHunter beta-arrestin cells, luminescence, 90 min; 0 = compound-well median, 100 = enzyme-acceptor control | actives 0.3% (n = 6,700);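 active = mean percent activation in the counterscreen above 29.09%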;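 also: counterscreen on off-target GPR119 to flag nonselective hits from the GPR151 activator screen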
* = called active by the depositor; x = no result given; ! = not active in a repeat. Only some compounds are listed: those with a hit (about 3.5% of all), similar ones and a draw of the others.

SMILES	TEAD-YAP block	MITF primary	FBW7 activator	GPR151 activ	GPR151 confirm	GPR119 ag
CCCC1=NN2C(=N)/C(=C/c3ccc(N(C)C)cc3)C(=O)N=C2S1	2.1	6.6	-0.2	0.7	x	x
N#Cc1c(NC(=O)c2ccc([N+](=O)[O-])cc2[N+](=O)[O-])sc2c1CCCC2	2.4	-18.5	-0.1	-0.3	x	x
NC(=O)CCCc1nc(-c2ccc(Cl)cc2)no1	-9.7	-0.1	0.0	-0.8	x	x
O=C(N/N=C/c1ccccc1O)c1ccccc1[N+](=O)[O-]	4.3	13.8	-0.6	0.9	x	x
CCCCCOc1ccc(C(=O)Nc2c(C(N)=O)oc3ccccc23)cc1	1.3	6.2	0.0	4.9*	1.6	0.4
COc1ccccc1OCC(=O)Nc1ccc(S(=O)(=O)NC(C)=O)cc1	12.5	0.0	-0.1	16.5*	-0.8	-8.5
Cc1cccc(Cn2c(C)nc3ccccc32)c1	10.4	19.8	0.0	0.6	x	x
CC(=O)c1ccc(OCC[N+](C)(C)Cc2ccccc2)cc1	2.5	0.9	0.1	3.1	x	x
CCCOCCOC(=O)C1=C(C)NC2=C(C(=O)CCC2)C1c1ccc(F)c(F)c1 (stereo unspecified)	17.5	-3.1	0.7	0.1	x	x
Cc1ccc(N(CC(=O)Nc2cc(C)cc(C)c2)S(=O)(=O)c2c(C)nn(C)c2C)cc1	8.7	7.2	0.0	0.5	x	x
COc1ccc(NC(=S)NN2CCOCC2)cc1OC	-3.8	-11.6	-0.1	13.9*	0.8	2.0
COc1ccc(OC)c(C2C=C(c3ccc(Cl)cc3)Nc3ncnn32)c1 (stereo unspecified)	4.0	14.6	0.0	0.1	x	x
CCOc1cc(/C=C2/C(=N)N3N=C(C(C)C)SC3=NC2=O)ccc1OCCOc1ccc(Cl)c(C)c1	8.1	5.5	0.4	-2.1	x	x
CC1CN(C(=O)c2cc(C(C)C)n(-c3nc4ccccc4s3)n2)CC(C)O1 (stereo unspecified)	7.5	5.2	0.2	5.7*	0.6	-9.3
COCCn1c(C)cc(C2=NNC(=Nc3ccccc3)SC2)c1C	56.9*	-3.8	-0.3	11.2*	1.0	1.9
C=CCOc1ccc(CNCCO)cc1OCC	4.3	5.9	0.0	7.6*	-0.7	0.4
Clc1ccc(Cn2cc(/C=N/n3cnnc3)c3ccccc32)cc1	10.2	0.8	0.0	6.2*	0.4	-2.3
N/C(=N\OC(=O)c1ccncc1)c1cccnc1	-19.9	12.0	0.7	5.8*	-0.3	0.3
Clc1ccc(-c2nnc3n2N=C(c2ccccc2)CS3)cc1	3.5	5.7	0.1	-0.7	x	x
CCCCC/C=C\C/C=C\C/C=C\C[C@H]1O[C@H]1CCCC(=O)O	x	-2.4	x	5.8*	0.3	8.2
COC(=O)CSc1nc2sc3c(c2c(=O)n1CCc1ccccc1)CCC3	-1.6	13.9	0.0	0.1	x	x
COc1cccc(CNS(=O)(=O)c2ccc(-c3ncnc4[nH]ccc34)cc2F)c1	-15.1	27.8	0.1	5.0*	1.1	-6.6
O=[N+]([O-])c1ccc(Cl)c2c1C1C=CCC1C(c1ccccn1)N2 (stereo unspecified)	-5.3	8.7	-0.6	5.1*	0.3	9.8
CC(C)C(=O)NC(C)c1nnc2n1CCN(Cc1ccco1)CC2 (stereo unspecified)	-6.8	-24.3	0.1	11.6*	-0.1	8.7
CC(C)CN1C(=O)/C(=C/c2c(NCC3CCCO3)nc3ccccn3c2=O)SC1=S (stereo unspecified)	-2.5	22.4	0.1	1.4	x	x
SMILES	TEAD-YAP block	MITF primary	FBW7 activator	GPR151 activ	GPR151 confirm	GPR119 ag
CCS(=O)(=O)N1CCN(Cc2ccc(OC)cc2OC)CC1	6.9	41.7	0.0	-0.5	x	x
O=C(Cc1cn(-c2ccc(Cl)nn2)c2ccccc12)NCCOc1ccccc1	2.4	5.5	0.1	6.9*	0.5	-2.1
Cc1cc(C)n(CCCNCC(O)COc2ccc(-c3ccccc3)cc2)n1 (stereo unspecified)	5.5	34.8	0.0	1.5	x	x
Cc1nc2ccccc2n1CC(=O)N1CCc2c(nc(N3CCCC3)[nH]c2=O)C1	5.7	12.5	0.0	17.3*	-0.6	4.7
COc1ccc(S(=O)(=O)N2CCN(CCCc3ccccc3)CC2)cc1	1.9	47.4	0.0	-1.0	x	x
CCCCOc1ccc(C(=O)Nn2c(-c3ccc(C)c(C)c3)nc3ccccc3c2=O)cc1	12.6	11.2	0.0	-0.2	x	x
CCN(C(=O)c1cc(-c2ccccc2)nc2ccccc12)c1ccccc1	4.6	-9.6	0.2	-1.2	x	x
Cc1cccc(NC(=S)N(Cc2ccccc2)Cc2cccs2)c1	-10.9	10.8	0.1	1.4	x	x
CCCCCCCCCCCCCC/C(C(=O)O)=C(\C)C(=O)O	6.1	14.6	0.0	9.5*	2.2	-3.5
COc1ccc(NS(=O)(=O)c2ccc(N/C=C\C(=O)c3ccccc3)cc2)nn1	8.7	0.3	0.2	7.2*	-1.1	-11.3
COC(=O)c1ccc(NC(=O)Cn2nc3n(C)c4ccccc4n3c(=O)c2=O)cc1	-12.3	3.0	-0.1	8.8*	0.9	1.9
Cc1ccc2nc3c(cc(C#N)c(=O)n3-c3ccc(Cl)cc3)c(=O)n2c1	-2.7	11.1	1.1	1.0	x	x
COc1cc(NC(=O)c2ccccc2Cl)ccc1NC(=O)C(C)C	-16.3	16.8	0.4	10.2*	-0.3	-5.4
CCOc1ccccc1N1CCN(C(=O)Nc2ccc(OC)c(OC)c2)CC1	-1.4	-1.8	0.0	7.8*	-1.1	-17.6
COc1cccc(NC(=S)NC(=O)/C=C/c2ccco2)c1	-1.3	12.8	0.0	0.6	x	x
CC(=O)Nc1c(C(=O)c2ccc(Oc3ccccc3)cc2)oc2ccccc12	-0.9	-13.1	0.1	7.4*	1.6	6.6
COc1cccc(C(=O)N2CC[C@@H]3[C@H](CCCN3C(=O)CC3CCCC3)C2)c1	-3.6	-5.5	0.0	0.8	x	x
CSCCC(NC(=O)CCN1C(=O)c2ccccc2C1=O)C(=O)O (stereo unspecified)	1.4	3.6	0.0	0.5	x	x
CN(C)CCCN1c2ccccc2CCc2ccc(Cl)cc21	0.2	17.0	-0.2	10.5*!	0.1	-11.9
CN(C)CCNC(=O)C(=O)Nc1ccccc1	-16.5	8.4	0.1	8.4*	-0.5	-16.3
CCCOC(=O)c1ccc2c(c1)C(=O)N(c1cccc(C)c1)C2=O	0.4	20.5	0.0	-5.5	x	x
CCOC(=O)c1c(NC(=O)c2cc(=O)c3ccccc3o2)sc2c1CCN(C(C)=O)C2	1.4	-10.5	-0.1	6.0*	0.4	1.9
COCCNCCCOc1ccc(C)cc1[N+](=O)[O-]	-0.9	30.5	-0.1	7.3*	-0.9	-8.8
Cc1ccc(NC(=O)/C(=C/c2ccc(N(C)C)cc2)NC(=O)c2ccccc2F)cc1Cl	5.0	2.7	0.1	0.8	x	x
Cc1[nH]c2ccccc2c1C(=O)CSc1nc(N)cc(=O)[nH]1	9.6	5.8	0.0	5.8*	0.0	7.1
